# Substitutions are numbered along the chain they refer to.
# Key:
# Assay in all cases: yeast three-hybrid, YBZ-1, SC-Leu-His + 0.5 mM 3-AT, 4 days
# Settings in all cases: tags: N-Gal4 AD-HA kept; label: inside an RPR1-promoter hybrid RNA with tandem MS2 sites; ssRNA
# [1] = target: PUM1 PUF domain R8-NFV (Homo sapiens, UniProt Q14671 828-1176, Y1123F;Q1126V)
# Summary of the method: (§1)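 A centromeric plasmid in strain YBZ-1 co-expressed Pumilio-1 PUF domain libraries, randomized at the three base-contacting residues of each repeat, with matching RNA elements; the strain carries a LexA–MS2 coat fusion and a HIS3 reporter. After four days on SC-Leu (input) or SC-Leu-His + 0.5 mM 3-AT (selection), the repeat regions were PCR-amplified and Illumina-sequenced. The interaction score is the log change in variant frequency from input to selection, using log2 and a pseudocount of 1 where absent.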
# [2] = target: PUM1 PUF domain R8-RFC (Homo sapiens, UniProt Q14671 828-1176, N1122R;Y1123F;Q1126C)
# Summary of the method: as §1
# [3] = target: T1, PUM1 PUF domain R6-GRQ (Homo sapiens, UniProt Q14671 828-1176, N1043G;Y1044R)
# T1 sequence: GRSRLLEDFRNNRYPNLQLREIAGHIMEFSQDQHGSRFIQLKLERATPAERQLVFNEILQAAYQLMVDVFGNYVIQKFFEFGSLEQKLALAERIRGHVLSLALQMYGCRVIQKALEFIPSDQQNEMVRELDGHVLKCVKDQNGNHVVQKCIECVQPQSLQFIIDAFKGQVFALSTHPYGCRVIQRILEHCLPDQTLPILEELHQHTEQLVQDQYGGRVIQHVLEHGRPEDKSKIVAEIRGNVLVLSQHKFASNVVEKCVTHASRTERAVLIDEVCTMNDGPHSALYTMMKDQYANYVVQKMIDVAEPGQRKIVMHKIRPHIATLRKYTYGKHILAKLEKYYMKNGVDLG
# Summary of the method: as §1
# [4] = target: T2, PUM1 PUF domain R6-AYM (Homo sapiens, UniProt Q14671 828-1176, N1043A;Q1047M)
# T2 sequence: T1 sequence with G216A, R217Y, Q220M
# Summary of the method: as §1
# [5] = target: PUM1 PUF domain R8-KWH (Homo sapiens, UniProt Q14671 828-1176, N1122K;Y1123W;Q1126H)
# Summary of the method: as §1
# [6] = target: PUM1 PUF domain R3-APM (Homo sapiens, UniProt Q14671 828-1176, C935A;R936P;Q939M)
# Summary of the method: as §1
# [7] = target: PUM1 PUF domain R4-CPN (Homo sapiens, UniProt Q14671 828-1176, N971C;H972P;Q975N)
# Summary of the method: as §1
# [8] = target: PUM1 PUF domain R5-MGR (Homo sapiens, UniProt Q14671 828-1176, C1007M;R1008G;Q1011R)
# Summary of the method: as §1
# [9] = target: PUM1 PUF domain R7-LNA (Homo sapiens, UniProt Q14671 828-1176, S1079L;E1083A)
# Summary of the method: as §1
# [10] = target: PUM1 PUF domain R7-GGR (Homo sapiens, UniProt Q14671 828-1176, S1079G;N1080G;E1083R)
# Summary of the method: as §1
# [11] = target: PUM1 PUF domain R1-KYI (Homo sapiens, UniProt Q14671 828-1176, S863K;R864Y;Q867I)
# Summary of the method: as §1
# [12] = target: PUM1 PUF domain R1-MYR (Homo sapiens, UniProt Q14671 828-1176, S863M;R864Y;Q867R)
# Summary of the method: as §1
# [13] = target: PUM1 PUF domain R5-SGS (Homo sapiens, UniProt Q14671 828-1176, C1007S;R1008G;Q1011S)
# Summary of the method: as §1
# [14] = target: PUM1 PUF domain R3-RAH (Homo sapiens, UniProt Q14671 828-1176, C935R;R936A;Q939H)
# Summary of the method: as §1
# [15] = target: T3, PUM1 PUF domain R6-GFE (Homo sapiens, UniProt Q14671 828-1176, N1043G;Y1044F;Q1047E)
# T3 sequence: T1 sequence with R217F, Q220E
# Summary of the method: as §1
sequence,measurement,setting,value
GGCUAGAACUAGUGGAUCCCCCGGCGCCCGGCGGCUCGAGCCCGGGUAAGUGUAAAUAGUCUGCAUGCCGCCGGGCGCCAUGCCUGCAGGUCGACUCUAGAAAACAUG,binding signal,[1],3.02 log2 enrichment (interaction score)
same,binding signal,[2],4.53 log2 enrichment (interaction score)
same,binding signal,[3],3.49 log2 enrichment (interaction score)
same,binding signal,[4],4.27 log2 enrichment (interaction score)
same,binding signal,[5],4.79 log2 enrichment (interaction score)
same,binding signal,[6],2.44 log2 enrichment (interaction score)
same,binding signal,[7],3.19 log2 enrichment (interaction score)
same,binding signal,[8],1.08 log2 enrichment (interaction score)
GGCUAGAACUAGUGGAUCCCCCGGCGCCCGGCGGCUCGAGCCCGGGUAAGUUUAAAUAGUCUGCAUGCCGCCGGGCGCCAUGCCUGCAGGUCGACUCUAGAAAACAUG,binding signal,[9],4.5 log2 enrichment (interaction score)
same,binding signal,[10],3.28 log2 enrichment (interaction score)
GGCUAGAACUAGUGGAUCCCCCGGCGCCCGGCGGCUCGAGCCCGGGUAAGCGUAAAUAGUCUGCAUGCCGCCGGGCGCCAUGCCUGCAGGUCGACUCUAGAAAACAUG,binding signal,[2],5.87 log2 enrichment (interaction score)
GGCUAGAACUAGUGGAUCCCCCGGCGCCCGGCGGCUCGAGCCCGGGUAAGUGUAAAUCGUCUGCAUGCCGCCGGGCGCCAUGCCUGCAGGUCGACUCUAGAAAACAUG,binding signal,[11],4.65 log2 enrichment (interaction score)
same,binding signal,[12],3.82 log2 enrichment (interaction score)
GGCUAGAACUAGUGGAUCCCCCGGCGCCCGGCGGCUCGAGCCCGGGUAAGUGUGAAUAGUCUGCAUGCCGCCGGGCGCCAUGCCUGCAGGUCGACUCUAGAAAACAUG,binding signal,[13],2.71 log2 enrichment (interaction score)
GGCUAGAACUAGUGGAUCCCCCGGCGCCCGGCGGCUCGAGCCCGGGUAAGUGUAAUUAGUCUGCAUGCCGCCGGGCGCCAUGCCUGCAGGUCGACUCUAGAAAACAUG,binding signal,[14],3.61 log2 enrichment (interaction score)
GGCUAGAACUAGUGGAUCCCCCGGCGCCCGGCGGCUCGAGCCCGGGUAAGUGUAAAUUGUCUGCAUGCCGCCGGGCGCCAUGCCUGCAGGUCGACUCUAGAAAACAUG,binding signal,[12],3.58 log2 enrichment (interaction score)
GGCUAGAACUAGUGGAUCCCCCGGCGCCCGGCGGCUCGAGCCCGGGUAAGUGGAAAUAGUCUGCAUGCCGCCGGGCGCCAUGCCUGCAGGUCGACUCUAGAAAACAUG,binding signal,[15],5.67 log2 enrichment (interaction score)
GGCUAGAACUAGUGGAUCCCCCGGCGCCCGGCGGCUCGAGCCCGGGUAAGUGUCAAUAGUCUGCAUGCCGCCGGGCGCCAUGCCUGCAGGUCGACUCUAGAAAACAUG,binding signal,[8],3.14 log2 enrichment (interaction score)
